# Data reported in the supplement of paper PMC8728848.
# Shown is part of a subset that was picked to be rich in the strongest signals.
# B1: Vd7LysM (Verticillium dahliae) (protein)
# chain: RRGPEPKYPPAAGTSSYCSYWVDYEGDKSCSRVLEDNVVVLKDFARWNPTVGADCSGIKAGNSYCVEAFGEPEPIEVTTTTRAATTTTQPTATTTTFANGIATPQPTQSGMVTNCNKFHWIAEGVSCSQVISFQKITLADFVKWNPSVKSDCSGMWAGVNVCVGVVGSSTDTAKPTTTAPSNGVVTPQPTQPSMVTNCNKFHWIAKGVTCQQVISYQKISLADFVKWNPSVLSDCSGMWAEVQVCVGVIGSTPTTLATTTTTAGNGVSTPLPTQPGMVTNCAKFHWVAKGVTCNQIYSFQKITLEQFVSYNPTVKSDCSGMQAEVQVCVGLIAGTTPTTTRPPTTTAPGNGVSTPQPTQPGMVTNCAKFHWVAKGVTCNQIYSFQKITLEQFVSFNPTVKSDCTGMQAEVNVCVGLIGGNPTPTQTGNGIATPTPIQPGMVSNCKKFHWIAQGVTCQQVISFQKITLADFVKWNTGVGSDCRTMWAETNVCVGV
# Key:
# Assay in all cases: glycan array binding signal (z-score within array); higher = stronger binding
# Conditions in all cases: glycan notation: IUPAC condensed, linker removed
# [1] = biological target: Fuc(a1-2)Gal(b1-3)GalNAc(a1-3)[Fuc(a1-2)]Gal(b1-4)GlcNAc
# Procedure, shortened: (§1)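 From the Consortium for Functional Glycomics database, 3228 arrays were curated, keeping only those whose protein sequence was available. Binding is given as a within-array Z-score averaged across arrays sharing a protein sequence and across linkers. Negative Z-scores can be read as non-binding.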
# [2] = biological target: Fuc(a1-2)Gal(b1-3)GlcNAc(b1-3)[Gal(b1-4)GlcNAc(b1-6)]Gal(b1-4)Glc
# Procedure, shortened: as §1
# [3] = biological target: Fuc(a1-2)Gal(b1-3)[Fuc(a1-4)]GlcNAc(b1-3)[Gal(b1-4)GlcNAc(b1-6)]Gal(b1-4)Glc
# Procedure, shortened: as §1
# Fuc(a1-2)Gal(b1-4)Glc6S = biological target: Fuc(a1-2)Gal(b1-4)Glc6S
# Procedure, shortened: as §1
# [4] = biological target: Fuc(a1-2)Gal(b1-4)GlcNAc(b1-2)Man(a1-3)[Fuc(a1-2)Gal(b1-4)GlcNAc(b1-2)Man(a1-6)]Man(b1-4)GlcNAc(b1-4)GlcNAc
# Procedure, shortened: as §1
# [5] = biological target: Fuc(a1-2)Gal(b1-4)GlcNAc(b1-2)[Fuc(a1-2)Gal(b1-4)GlcNAc(b1-4)]Man(a1-3)[Fuc(a1-2)Gal(b1-4)GlcNAc(b1-2)Man(a1-6)]Man(b1-4)GlcNAc(b1-4)GlcNAc
# Procedure, shortened: as §1
# [6] = biological target: Fuc(a1-2)Gal(b1-4)GlcNAc(b1-3)Gal(b1-4)GlcNAc(b1-2)Man(a1-3)[Fuc(a1-2)Gal(b1-4)GlcNAc(b1-3)Gal(b1-4)GlcNAc(b1-2)Man(a1-6)]Man(b1-4)GlcNAc(b1-4)GlcNAc
# Procedure, shortened: as §1
# [7] = biological target: Fuc(a1-2)Gal(b1-4)GlcNAc(b1-3)Gal(b1-4)GlcNAc(b1-3)Gal(b1-4)GlcNAc
# Procedure, shortened: as §1
# [8] = biological target: Fuc(a1-2)Gal(b1-4)GlcNAc(b1-6)GalNAc
# Procedure, shortened: as §1
# [9] = biological target: Fuc(a1-2)[GalNAc(a1-3)]Gal(b1-4)GlcNAc(b1-3)Gal(b1-4)GlcNAc
# Procedure, shortened: as §1
# [10] = biological target: Fuc(a1-2)[GalNAc(b1-3)]Gal
# Procedure, shortened: as §1
# [11] = biological target: Fuc(a1-3)[Gal(b1-4)]Glc6S
# Procedure, shortened: as §1
# [12] = biological target: Fuc(a1-3)[Gal(b1-4)]GlcNAc
# Procedure, shortened: as §1
# [13] = biological target: Fuc(a1-3)[Gal3S(b1-4)]GlcNAc6S
# Procedure, shortened: as §1
# [14] = biological target: Gal(a1-3)[Gal(a1-4)]Gal(b1-4)GlcNAc
# Procedure, shortened: as §1
# Gal(a1-4)Gal(b1-4)Glc = biological target: Gal(a1-4)Gal(b1-4)Glc
# Procedure, shortened: as §1
# Gal(a1-4)GlcNAc = biological target: Gal(a1-4)GlcNAc
# Procedure, shortened: as §1
# Gal(a1-6)Glc = biological target: Gal(a1-6)Glc
# Procedure, shortened: as §1
# [15] = biological target: Gal(b1-3)GalNAc(b1-4)Gal(b1-4)Glc
# Procedure, shortened: as §1
# Gal(b1-3)GlcNAc = biological target: Gal(b1-3)GlcNAc
# Procedure, shortened: as §1
# [16] = biological target: Gal(b1-3)[Fuc(a1-4)]GlcNAc
# Procedure, shortened: as §1
# [17] = biological target: Gal(b1-3)[Fuc(a1-4)]GlcNAc(b1-3)Gal(b1-3)[Fuc(a1-4)]GlcNAc
# Procedure, shortened: as §1
# [18] = biological target: Gal(b1-3)[Neu5Ac(a2-6)]GlcNAc(b1-4)Gal(b1-4)Glc
# Procedure, shortened: as §1
# Gal(b1-4)Glc6S = biological target: Gal(b1-4)Glc6S
# Procedure, shortened: as §1
# [19] = biological target: Gal(b1-4)GlcNAc(b1-2)Man(a1-3)[Gal(b1-4)GlcNAc(b1-2)Man(a1-6)][Gal(b1-4)GlcNAc(b1-4)]Man(b1-4)GlcNAc(b1-4)[Fuc(a1-6)]GlcNAc
# Procedure, shortened: as §1
# [20] = biological target: Gal(b1-4)GlcNAc(b1-3)Gal(b1-4)GlcNAc(b1-2)[Gal(b1-4)GlcNAc(b1-3)Gal(b1-4)GlcNAc(b1-6)]Man(a1-6)[Gal(b1-4)GlcNAc(b1-3)Gal(b1-4)GlcNAc(b1-2)Man(a1-3)]Man(b1-4)GlcNAc(b1-4)[Fuc(a1-6)]GlcNAc
# Procedure, shortened: as §1
# [21] = biological target: Gal(b1-4)GlcNAc(b1-3)Gal(b1-4)GlcNAc(b1-3)Gal(b1-4)GlcNAc(b1-3)Gal(b1-4)GlcNAc(b1-3)Gal(b1-4)GlcNAc(b1-2)[Gal(b1-4)GlcNAc(b1-3)Gal(b1-4)GlcNAc(b1-3)Gal(b1-4)GlcNAc(b1-3)Gal(b1-4)GlcNAc(b1-3)Gal(b1-4)GlcNAc(b1-6)]Man(a1-6)[Gal(b1-4)GlcNAc(b1-3)Gal(b1-4)GlcNAc(b1-3)Gal(b1-4)GlcNAc(b1-3)Gal(b1-4)GlcNAc(b1-3)Gal(b1-4)GlcNAc(b1-2)Man(a1-3)]Man(b1-4)GlcNAc(b1-4)[Fuc(a1-6)]GlcNAc
# Procedure, shortened: as §1
# Gal4S6S(b1-4)GlcNAc = biological target: Gal4S6S(b1-4)GlcNAc
# Procedure, shortened: as §1
# [22] = biological target: GalNAc(a1-3)GalNAc(b1-3)Gal(a1-4)Gal(b1-4)GlcNAc
# Procedure, shortened: as §1
# [23] = biological target: GalNAc(b1-4)GlcNAc(b1-2)Man(a1-3)[GalNAc(b1-4)GlcNAc(b1-2)Man(a1-6)]Man(b1-4)GlcNAc(b1-4)GlcNAc
# Procedure, shortened: as §1
# GalNAc(b1-6)GalNAc = biological target: GalNAc(b1-6)GalNAc
# Procedure, shortened: as §1
# GalNAc6S(b1-4)GlcNAc = biological target: GalNAc6S(b1-4)GlcNAc
# Procedure, shortened: as §1
# [24] = biological target: Glc(a1-4)Glc(a1-4)Glc(a1-4)Glc
# Procedure, shortened: as §1
# Glc(b1-6)Glc = biological target: Glc(b1-6)Glc
# Procedure, shortened: as §1
# [25] = biological target: GlcNAc(a1-4)Gal(b1-3)GlcNAc
# Procedure, shortened: as §1
# [26] = biological target: GlcNAc(a1-4)Gal(b1-4)GlcNAc(b1-3)Gal(b1-4)[Fuc(a1-3)]GlcNAc(b1-3)Gal(b1-4)[Fuc(a1-3)]GlcNAc
# Procedure, shortened: as §1
# [27] = biological target: GlcNAc(b1-3)Gal(b1-4)GlcNAc
# Procedure, shortened: as §1
# [28] = biological target: GlcNAc(b1-3)Gal(b1-4)GlcNAc(b1-2)Man(a1-3)[GlcNAc(b1-3)Gal(b1-4)GlcNAc(b1-2)Man(a1-6)]Man(b1-4)GlcNAc(b1-4)GlcNAc
# Procedure, shortened: as §1
# [29] = biological target: GlcNAc(b1-3)Gal(b1-4)GlcNAc(b1-3)Gal(b1-4)GlcNAc(b1-2)[GlcNAc(b1-3)Gal(b1-4)GlcNAc(b1-3)Gal(b1-4)GlcNAc(b1-6)]Man(a1-6)[GlcNAc(b1-3)Gal(b1-4)GlcNAc(b1-3)Gal(b1-4)GlcNAc(b1-2)Man(a1-3)]Man(b1-4)GlcNAc(b1-4)[Fuc(a1-6)]GlcNAc
# Procedure, shortened: as §1
# Kdn(a2-3)Gal(b1-3)GalNAc = biological target: Kdn(a2-3)Gal(b1-3)GalNAc
# Procedure, shortened: as §1
# [30] = biological target: Neu5Ac(a2-3)Gal(b1-4)GlcNAc(b1-3)Gal(b1-3)GlcNAc
# Procedure, shortened: as §1
# [31] = biological target: Neu5Ac(a2-3)Gal(b1-4)GlcNAc(b1-3)Gal(b1-4)GlcNAc(b1-2)Man(a1-3)[Neu5Ac(a2-3)Gal(b1-4)GlcNAc(b1-3)Gal(b1-4)GlcNAc(b1-2)Man(a1-6)]Man(b1-4)GlcNAc(b1-4)GlcNAc
# Procedure, shortened: as §1
# [32] = biological target: Neu5Ac(a2-3)Gal(b1-4)[Fuc(a1-3)]GlcNAc(b1-2)Man
# Procedure, shortened: as §1
# [33] = biological target: Neu5Ac(a2-3)Gal(b1-4)[Fuc(a1-3)]GlcNAc(b1-3)Gal(b1-4)GlcNAc
# Procedure, shortened: as §1
# [34] = biological target: Neu5Ac(a2-6)Gal(b1-4)GlcNAc(b1-2)Man(a1-3)[Neu5Ac(a2-3)Gal(b1-4)GlcNAc(b1-2)Man(a1-6)]Man(b1-4)GlcNAc(b1-4)GlcNAc
# Procedure, shortened: as §1
# [35] = biological target: Neu5Ac(a2-6)Gal(b1-4)GlcNAc6S
# Procedure, shortened: as §1
# Neu5Ac(a2-8)Neu5Ac = biological target: Neu5Ac(a2-8)Neu5Ac
# Procedure, shortened: as §1
# [36] = biological target: Neu5Ac(a2-8)Neu5Ac(a2-8)Neu5Ac
# Procedure, shortened: as §1
# [37] = biological target: Neu5Ac9Ac(a2-6)Gal(b1-4)GlcNAc
# Procedure, shortened: as §1
# [38] = biological target: Neu5Gc(a2-3)Gal(b1-4)GlcNAc
# Procedure, shortened: as §1
# [39] = biological target: Neu5Gc(a2-3)Gal(b1-4)[Fuc(a1-3)]GlcNAc
# Procedure, shortened: as §1
# [40] = biological target: Neu5Gc(a2-8)Neu5Ac(a2-3)Gal(b1-4)GlcNAc
# Procedure, shortened: as §1
binder,measurement,setting,value
B1,glycan array binding signal (z-score),[1],-0.691
same,glycan array binding signal (z-score),[2],-0.772
same,glycan array binding signal (z-score),[3],-1.91
same,glycan array binding signal (z-score),Fuc(a1-2)Gal(b1-4)Glc6S,2.67
same,glycan array binding signal (z-score),[4],2.13
same,glycan array binding signal (z-score),[5],-0.492
same,glycan array binding signal (z-score),[6],0.254
same,glycan array binding signal (z-score),[7],3.25
same,glycan array binding signal (z-score),[8],0.512
same,glycan array binding signal (z-score),[9],1.94
same,glycan array binding signal (z-score),[10],0.38
same,glycan array binding signal (z-score),[11],0.721
same,glycan array binding signal (z-score),[12],-0.68
same,glycan array binding signal (z-score),[13],1.04
same,glycan array binding signal (z-score),[14],-0.317
same,glycan array binding signal (z-score),Gal(a1-4)Gal(b1-4)Glc,3.04
same,glycan array binding signal (z-score),Gal(a1-4)GlcNAc,0.386
same,glycan array binding signal (z-score),Gal(a1-6)Glc,-1.58
same,glycan array binding signal (z-score),[15],2.86
same,glycan array binding signal (z-score),Gal(b1-3)GlcNAc,-0.186
same,glycan array binding signal (z-score),[16],-0.618
same,glycan array binding signal (z-score),[17],1.63
same,glycan array binding signal (z-score),[18],-0.885
same,glycan array binding signal (z-score),Gal(b1-4)Glc6S,0.592
same,glycan array binding signal (z-score),[19],-0.393
same,glycan array binding signal (z-score),[20],2.56
same,glycan array binding signal (z-score),[21],4.04
same,glycan array binding signal (z-score),Gal4S6S(b1-4)GlcNAc,0.198
same,glycan array binding signal (z-score),[22],0.706
same,glycan array binding signal (z-score),[23],-1.23
same,glycan array binding signal (z-score),GalNAc(b1-6)GalNAc,0.192
same,glycan array binding signal (z-score),GalNAc6S(b1-4)GlcNAc,0.22
same,glycan array binding signal (z-score),[24],0.035
same,glycan array binding signal (z-score),Glc(b1-6)Glc,-1.06
same,glycan array binding signal (z-score),[25],-0.658
same,glycan array binding signal (z-score),[26],1.23
same,glycan array binding signal (z-score),[27],0.117
same,glycan array binding signal (z-score),[28],2.67
same,glycan array binding signal (z-score),[29],2.72
same,glycan array binding signal (z-score),Kdn(a2-3)Gal(b1-3)GalNAc,3.09
same,glycan array binding signal (z-score),[30],1.03
same,glycan array binding signal (z-score),[31],2.5
same,glycan array binding signal (z-score),[32],-0.307
same,glycan array binding signal (z-score),[33],0.427
same,glycan array binding signal (z-score),[34],0.213
same,glycan array binding signal (z-score),[35],0.8
same,glycan array binding signal (z-score),Neu5Ac(a2-8)Neu5Ac,-0.418
same,glycan array binding signal (z-score),[36],-0.119
same,glycan array binding signal (z-score),[37],2.97
same,glycan array binding signal (z-score),[38],0.306
same,glycan array binding signal (z-score),[39],0.377
same,glycan array binding signal (z-score),[40],-0.354
